These results are taken from the supplement of paper PMC8975748.

Where a name gives a salt, the structure may show the parent alone. ± gives the standard deviation of the averaged measurements.

The test system of this assay is Saccharomyces cerevisiae BY4741 SeMeCo community. Nature of the assay: mean cell size (pixel area) (pixels); higher = larger cells. The following applies: 10 µM; 24 h; SM minimal medium. An outline of the steps: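 Mean cell pixel area per well was measured in a four-plasmid fluorescent community of Saccharomyces cerevisiae BY4741, where every plasmid complements one auxotrophy and carries a fluorescent marker. Cells from an overnight preculture at OD600 = 1.0 were diluted to OD600 = 0.3 and dispensed at 70 µl into 384-well plates acoustically predosed with drug to a final 10 µM in SM medium. Incubation lasted 24 h, followed by paraformaldehyde fixation, automated confocal imaging and analysis in Harmony. Reported figures are averaged over 3 replicates. Same SeMeCo high-content imaging drug screen: Selleck FDA-approved drugs at 10 µM, 24 h in SM medium, 384-well plates, 3 replicates.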
For the compound `CC[C@H](C)C(=O)O[C@H]1C[C@H](O)C=C2C=C[C@H](C)[C@H](CC[C@@H](O)C[C@@H](O)CC(=O)O)[C@H]21` [Pravastatin], the mean cell size came out at 12.2 ± 0.19. Under `Oc1c(Cl)cc(Cl)c2cccnc12` [Chloroxine] stands 13.6 ± 0.85; under `Cc1ncc([N+](=O)[O-])n1C` [Dimetridazole], 12.5 ± 0.19; under `Clc1ccc(COC(Cn2ccnc2)c2ccc(Cl)cc2Cl)cc1` (stereo not given) [Econazole nitrate], 11.9 ± 0.2.

Compound `COc1ccc(C[C@H](N)C(=O)N[C@H]2[C@@H](O)[C@H](n3cnc4c(N(C)C)ncnc43)O[C@@H]2CO)cc1` [Puromycin 2HCl] showed a mean cell size of 12.5 ± 0.13. `O=C(O)CCCCCCCC(=O)O` [Azelaic acid] yielded a mean cell size of 12.4 ± 0.2. The value for `COc1cccc2c1C(=O)c1c(O)c3c(c(O)c1C2=O)CC(O)(C(=O)CO)CC3OC1CC(N)C(O)C(C)O1` (stereo not given) [Doxorubicin (Adriamycin) HCl] was 13.68 ± 0.1. Turning to `Clc1ccc(CCC(Cn2ccnc2)Sc2c(Cl)cccc2Cl)cc1` (stereo not given) [Butoconazole nitrate], the mean cell size was 12.5 ± 0.15. Under `CCC(C)(Oc1ccc(C2(c3ccc(OC(C)(CC)C(=O)O)cc3)CCCCC2)cc1)C(=O)O` (stereo not given) [Clinofibrate] stands 13.24 ± 0.13; under `Cc1ccsc1/C=C/C1=NCCCN1C` [Morantel tartrate], 12.28 ± 0.098. Compound `Clc1ccc(COC(Cn2ccnc2)c2ccc(Cl)cc2Cl)c(Cl)c1` (stereo not given) [Miconazole Nitrate] gave a mean cell size of 12.3 ± 0.19. `O=c1[nH]c(=O)n([C@H]2C[C@H](O)[C@@H](CO)O2)cc1/C=C/Br` [Brivudine] had a mean cell size of 12.41 ± 0.042. `CN[C@@H]1[C@@H](O)[C@@H](O[C@@H]2[C@@H](O)[C@H](O[C@H]3O[C@H](CN)[C@@H](O)[C@H](O)[C@H]3O)[C@@H](N)C[C@H]2NC(=O)[C@@H](O)CN)OC[C@]1(C)O` [Isepamicin Sulphate] came in with a mean cell size of 12.1 ± 0.21. Under `O=C(Cn1cnnn1)N[C@@H]1C(=O)N2C(C(=O)O)=C(CSc3nncs3)CS[C@H]12` [Ceftezole] stands 12 ± 0.2; under `CN(C)CCCN1c2ccccc2CCc2ccc(Cl)cc21` [Clomipramine HCl], 12.55 ± 0.052. The value for `COc1ccc2c(c1)c(CC(=O)O)c(C)n2C(=O)c1ccc(Cl)cc1` [Indomethacin] was 12.29 ± 0.12. In the case of `CC[C@H]1OC(=O)[C@H](C)[C@@H](O[C@H]2C[C@@](C)(OC)[C@@H](O)[C@H](C)O2)[C@H](C)[C@@H](O[C@@H]2O[C@H](C)C[C@H](N(C)C)[C@H]2O)[C@](C)(O)C[C@@H](C)CN[C@H](C)[C@@H](O)[C@]1(C)O` [Azathramycin], the mean cell size stood at 12.5 ± 0.16.

As to `C#C[C@]1(OC(C)=O)CC[C@H]2[C@@H]3CCC4=C[C@@H](OC(C)=O)CC[C@@H]4[C@H]3CC[C@@]21C` [Ethynodiol diacetate], the mean cell size came to 12.3 ± 0.37. `N[C@@H]1CN(c2c(F)cc3c(=O)c(C(=O)O)cn([C@@H]4C[C@@H]4F)c3c2Cl)CC12CC2` [Sitafloxacin Hydrate] had a mean cell size of 12.2 ± 0.062. Consider `CN(C)CCc1c[nH]c2ccc(CS(=O)(=O)N3CCCC3)cc12` [Almotriptan Malate], for which the mean cell size stood at 12.4 ± 0.14. Turning to `CC[C@@]1(O)C(=O)OCc2c1cc1n(c2=O)Cc2cc3c(CN(C)C)c(O)ccc3nc2-1` [Topotecan HCl], the mean cell size was found to be 12.5 ± 0.14. Under `COc1cccc2c1C(=O)c1c(O)c3c(c(O)c1C2=O)C[C@@](O)(C(C)=O)C[C@@H]3O[C@H]1C[C@H](N)[C@H](O)[C@H](C)O1` [Daunorubicin HCl] stands 12.78 ± 0.043. For the compound `NC(=O)C(c1ccccc1)(c1ccccc1)[C@@H]1CCN(CCc2ccc3c(c2)CCO3)C1` [Darifenacin HBr], the mean cell size worked out at 12.4 ± 0.39. The compound `C=C1CCN([C@H](C)[C@](O)(Cn2cncn2)c2ccc(F)cc2F)CC1` [Efinaconazole] had a mean cell size of 11.3 ± 0.097. Under `CN(C)[C@@H]1C(O)=C(C(N)=O)C(=O)[C@@]2(O)C(O)=C3C(=O)c4c(O)ccc(Cl)c4[C@@H](O)[C@H]3C[C@@H]12` [Demeclocycline HCl] stands 12.5 ± 0.32. In turn, `O=C(C1CCCCC1)N1CC(=O)N2CCc3ccccc3C2C1` (stereo not given) [Praziquantel] came in with a mean cell size of 12.39 ± 0.1. Compound `C[C@@H](O)[C@H]1C(=O)N2C(C(=O)O)=C(S[C@@H]3CN[C@H](C(=O)N(C)C)C3)[C@H](C)[C@H]12` [Meropenem Trihydrate] had a mean cell size of 12.6 ± 0.27. In turn, `Cn1c(=O)c2[nH]cnc2n(C)c1=O` [Aminophylline] returned a mean cell size of 12.5 ± 0.19. Compound `CC[C@@H]1/C=C(\C)C[C@H](C)C[C@H](OC)[C@H]2O[C@@](O)(C(=O)C(=O)N3CCCC[C@H]3C(=O)O[C@H](/C(C)=C/[C@@H]3CC[C@@H](O)[C@H](OC)C3)[C@H](C)[C@@H](O)CC1=O)[C@H](C)C[C@@H]2OC` [Ascomycin (FK520)] returned a mean cell size of 11.8 ± 0.18.

Compound `NC(=N\CCCCCC/N=C(N)/N=C(\N)Nc1ccc(Cl)cc1)/N=C(\N)Nc1ccc(Cl)cc1` [Chlorhexidine diacetate] yielded a mean cell size of 11.5 ± 0.11.

Take `CCN1CCN(C(=O)N[C@@H](C(=O)N[C@@H]2C(=O)N3C(C(=O)O)=C(CSc4nnnn4C)CS[C@H]23)c2ccc(O)cc2)C(=O)C1=O` [Cefoperazone]: the mean cell size came to 12.5 ± 0.21.

Take `CN1CCC(=C2c3ccccc3CCc3sccc32)CC1` [Pizotifen Malate]: the mean cell size amounted to 12.5 ± 0.16. With `CC[C@H]1OC(=O)C[C@@H](O)[C@H](C)[C@@H](O[C@@H]2O[C@H](C)[C@@H](O)[C@H](N(C)C)[C@H]2O)[C@@H](CCN2C[C@H](C)C[C@H](C)C2)C[C@@H](C)C(=O)/C=C/C(C)=C/[C@@H]1CO[C@@H]1O[C@H](C)[C@@H](O)[C@@H](OC)[C@H]1OC` [Tilmicosin], the mean cell size worked out at 12.4 ± 0.17. `CC(Cc1ccc(O)c(O)c1)C(C)Cc1ccc(O)c(O)c1` (stereo not given) [Nordihydroguaiaretic acid (NDGA)] showed a mean cell size of 12.5 ± 0.17. Compound `COc1cnc(NS(=O)(=O)c2ccc(N)cc2)nc1` [Sulfameter] gave a mean cell size of 12.53 ± 0.07. `COc1cc(O)c(C(=O)Nc2nc(C(=O)NCCN(C(C)C)C(C)C)cs2)cc1OC` [Acotiamide hydrochloride] returned a mean cell size of 12.4 ± 0.15. `Nc1ccc(C(=O)O)c(O)c1` [4-Aminosalicylic acid]: the mean cell size turned out to be 12 ± 0.19. The value for `CC1(C)S[C@@H]2[C@H](NC(=O)[C@H](N)c3ccccc3)C(=O)N2[C@H]1C(=O)O` [Ampicillin Trihydrate] was 12.4 ± 0.33; that for `COc1c(N2C[C@@H]3CCCN[C@@H]3C2)c(F)cc2c(=O)c(C(=O)O)cn(C3CC3)c12` [Moxifloxacin HCl] was 12.3 ± 0.15; that for `O=C(O)C[C@H](O)C[C@H](O)/C=C/c1c(C2CC2)nc2ccccc2c1-c1ccc(F)cc1` [Pitavastatin Calcium] was 12 ± 0.2.
